45 molecules from PubChem BioAssay AID720709 (National Center for Advancing Translational Sciences (NCATS), 2013) can be followed below.

SMILES strings stand for the structures. About 520 (0.14%) of roughly 360,000 compounds were called active. Another 3% or so got no clear call; they are omitted. The sample holds actives, similar compounds and a random draw of the others, so the mix is not that of the screen. Values without a mark were called inactive. Calls come from the whole dose curve; as a rule, active = well fitted inhibition curve with a large enough effect; inconclusive = small, poorly fitted or top-dose-only effect; inactive = no such curve, though single readings can be large or run the other way.
Potency is the fitted concentration of half-maximal effect.

Sequence of Rap guanine nucleotide exchange factor 3 (Homo sapiens) (O95398 whole entry, looked up): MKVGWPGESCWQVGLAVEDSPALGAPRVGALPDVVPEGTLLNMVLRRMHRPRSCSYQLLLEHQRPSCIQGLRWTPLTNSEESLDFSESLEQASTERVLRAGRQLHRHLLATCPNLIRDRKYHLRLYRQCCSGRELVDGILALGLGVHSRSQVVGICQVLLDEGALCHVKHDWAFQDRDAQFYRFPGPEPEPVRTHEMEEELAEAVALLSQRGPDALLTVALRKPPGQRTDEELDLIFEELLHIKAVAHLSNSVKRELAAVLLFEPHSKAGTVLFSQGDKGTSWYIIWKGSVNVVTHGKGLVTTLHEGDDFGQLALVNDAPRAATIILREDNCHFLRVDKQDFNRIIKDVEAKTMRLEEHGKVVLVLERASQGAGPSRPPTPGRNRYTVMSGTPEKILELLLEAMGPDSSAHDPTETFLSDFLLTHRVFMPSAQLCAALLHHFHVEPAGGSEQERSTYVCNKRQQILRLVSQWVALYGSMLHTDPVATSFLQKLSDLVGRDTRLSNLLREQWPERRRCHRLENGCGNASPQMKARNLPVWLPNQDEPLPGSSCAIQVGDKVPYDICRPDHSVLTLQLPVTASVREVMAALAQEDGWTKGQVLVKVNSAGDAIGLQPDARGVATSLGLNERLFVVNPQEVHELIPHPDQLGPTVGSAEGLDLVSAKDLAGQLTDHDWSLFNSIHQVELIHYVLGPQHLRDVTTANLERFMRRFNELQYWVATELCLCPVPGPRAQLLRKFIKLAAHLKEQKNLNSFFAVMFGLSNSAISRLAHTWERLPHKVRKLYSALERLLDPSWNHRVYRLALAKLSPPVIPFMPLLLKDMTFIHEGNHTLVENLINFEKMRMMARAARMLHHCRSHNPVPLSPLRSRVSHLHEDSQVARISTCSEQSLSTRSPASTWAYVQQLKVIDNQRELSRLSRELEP

The target of this assay is Rap guanine nucleotide exchange factor 3 (Homo sapiens) (UniProt O95398). As to the kind of experiment: qHTS for Antagonist of cAMP-regulated guanine nucleotide exchange factor 3 (EPAC1): primary screen. Note: nearly all actives have a fitted effect of over 50% in size. The conditions noted are these: EPAC1 GEF assay, Rap1b-BODIPY-GDP exchange fluorescence; series mostly up to 115 µM; activity change, negative = inhibition: at the top concentration. The text has this:
In multi-cellular eukaryotic organisms, the effects of cAMP are transduced by two ubiquitously-expressed intracellular cAMP receptors, the classic protein kinase A/cAMP-dependent protein kinase (PKA/cAPK) and the more recently discovered exchange protein directly activated by cAMP/cAMP-regulated guanine nucleotide exchange factor (EPAC/cAMP-GEF). Both PKA and EPAC are ubiquitously expressed in all tissues, and an increase in intracellular cAMP levels will lead to the activation of both PKA and EPAC. Therefore, careful dissections of the individual role and relative contribution of EPAC and PKA within the overall cAMP signaling in various model systems are critical for further elucidating the mechanism of cAMP signaling. To date no EPAC-specific antagonists and agonist, as well as isoform-specific agonists have been reported, and developing EPAC-specific pharmacological probes to determine the physiological functions that EPAC play in the overall cAMP-mediated signaling remains a major challenge within the research field. Furthermore, identified regulators of EPAC may lead to new mechanism-based therapeutic strategies specifically targeting the EPAC / cAMP-signaling components as EPAC has been implicated to play important roles in major human pathological conditions such as diabetes, heart disease, and cancer. This qHTS will be used to screen the Molecular Libraries Small Molecule Repository (MLSMR) as a concentration-titration series using the NCGC unique quantitative screening (qHTS) platform to find inhibitors for EPAC1. In addition, this assay will also be used as a counterscreen for the EPAC2 qHTS. This fluorescent based assay is developed and validated for EPAC1 that measures exchange using EPAC effector Rap1 complex with BODIPY-GDP, a GDP analog with a tethered fluorophores. Inhibitors are identified by monitoring the change in fluorescence signal as the exchanged free BODIPY-GDP has a reduced fluorescence compared to Rap1-bound BODIPY-GDP. Decrease in signal (inhibition) is the desired outcome for the EPAC1 antagonist while no activity in this assay is desired for the EPAC2 antagonist counterscreen. de Rooij, J., Zwartkruis, F. J., Verheijen, M. H., Cool, R. H., Nijman, S. M., Wittinghofer, A., and Bos, J.L. (1998) Nature 396, 474-477 [2] Kawasaki, H., Springett, G. M., Mochizuki, N., Toki, S., Nakaya, M., Matsuda, M., Housman, D. E., and Graybiel, A. M. (1998) Science 282, 2275-2279 NIH Chemical Genomics Center [NCGC] NIH Molecular Libraries Probe Centers Network [MLPCN] MLPCN Grant: NS066510 Assay Submitter (PI): Xiaodong Cheng, The University of Texas, Medical Branch
Briefly, three uL of reagents (100 nM EPAC1, 250 nM RAP1B-BODIPY-GDP, 50 uM GDP) were dispensed into a 1536-well Greiner black solid-bottom medium binding assay plate. Controls and test compounds (23 nL) were transferred to the plate via a Kalypsys pin tool equipped with a 1536-pin array. The plates were centrifuged at 1,000 rpm for 15 seconds followed by 5 minute incubation at room temperature. The assay plates were read at 5 minute intervals for 30 minutes in the ViewLux plate reader using 480nm excitation and 540nm emission filters. The results were normalized to the […] positive control ATA and DMSO.
In general terms: qHTS replaces the single test concentration by a dilution series.
In the case of `Cc1ccc(C(=O)Nc2c(-c3ccccc3)[nH][nH]c2=O)cc1`, the “activity change, negative = inhibition” value is -14.8%.

For `CN(C)C1CN(Cc2cn(Cc3ccccc3)nn2)S(=O)(=O)C1` (stereo not given), the “activity change, negative = inhibition” value is -19.8%.

Take `CC(C)C[C@H]1CNC(=O)C(=O)N1C[C@H]1CCCN1C[C@H](Cc1ccc(O)cc1)N1C[C@H](CC(C)C)N(CC2CCCCCC2)C(=O)C1=O`: the “activity change, negative = inhibition” value is -10.1%.

For the molecule `O=C(NCc1ccccn1)[C@@H]1CCCN1C(=O)[C@@H]1CCCN1C(=O)c1ccccc1`, the “activity change, negative = inhibition” value is -19.8%.

Turning to `O=C(Nc1ccc(S(=O)(=O)Nc2nccs2)cc1)c1cc(=O)[nH]c2ccccc12`, the “activity change, negative = inhibition” value is -5.17%.

Consider `CN1CCN(c2ccc3c(c2)OC[C@H](Cc2ccccc2)NS3(=O)=O)CC1`, for which the “activity change, negative = inhibition” value is -10.2%.

Take `COc1ccc(-c2cc3n(n2)CCc2nc4ccccc4n2-3)cc1`: the “activity change, negative = inhibition” value was 3.51%.

For `CCCCNC(=O)OC1CC2CC1[C@H]1CCCCN1C2=O` (stereo not given in full), the “activity change, negative = inhibition” value is -17.4%.

For `COC(=O)[C@]12CCCCC=C1N(Cc1cccc3ccccc13)C(=O)[C@H](CC(=O)N1CCOCC1)C2`, the “activity change, negative = inhibition” value was -27.4%.

As for `COC(=O)C1(C(=O)OC)C[C@H](c2ccccc2)N(Cc2ccccc2OC)[C@@H]1c1ccccc1`, the “activity change, negative = inhibition” value was -3.05%.

For `N#Cc1ccc(C(C(=O)NCc2ccccc2)n2c(=O)c(-c3ccco3)nc3ccccc32)cc1` (stereo not given), the “activity change, negative = inhibition” value was -6.44%.

As for `O=c1[nH][nH]c2c1[C@H](c1ccc(Cl)cc1)O[C@H](CCc1ccccc1)C2`, the “activity change, negative = inhibition” value was -17.2%.

With `CC(=O)N1Cc2cc(C(=O)NCc3cccc(F)c3)nc(-c3cccc(C4=CCCCC4)c3)c2[C@H]1CCO`, the “activity change, negative = inhibition” value is -17.1%.

For `CCCCCn1nnnc1-c1nc2cc3ccccc3cc2[nH]c1=O`, the “activity change, negative = inhibition” value is -10.4%.

Turning to `CCOC(=O)C1C(C)C(C(C)(C)C)N(S(=O)(=O)c2ccc(C)cc2)C1c1ccccc1` (stereo not given), the “activity change, negative = inhibition” value is -11.1%.

Turning to `CCOC(=O)[C@]12CCC=C1N(Cc1ccccc1)C(=O)[C@H](CC(=O)N1CCCC1)C2`, the “activity change, negative = inhibition” value is -6.85%.

`Cc1ccc(S(=O)(=O)N2[C@@H](Cc3ccccc3)CO[C@H]2CC(=O)OCc2ccccc2)cc1`: the “activity change, negative = inhibition” value was 5.33%.

On to `C[C@@H]1CC2=C(C(=O)OC(C)(C)O2)[C@@H](C2CC2)O1`, for which the “activity change, negative = inhibition” value was 3.98%.

In the case of `CCN(CC)CCN(C)C(c1ccnc2ccccc12)c1nnnn1-c1ccc2c(c1)OCCO2` (stereo not given), the “activity change, negative = inhibition” value is -3.49%.

For the molecule `CN1OC[C@@H]2CN(S(=O)(=O)c3cccc4ccccc34)[C@H](c3ccc(N4CCCCC4)cc3)C[C@@H]21`, the “activity change, negative = inhibition” value was 1.95%.

For `CCc1nnc(NS(=O)(=O)c2ccc(NC(=S)NC(=O)c3cccs3)cc2)s1`, the “activity change, negative = inhibition” value is -18.7%.

With `CCC(C(=O)NCc1ccccc1)n1c(Cc2cc(F)cc(F)c2)nc2ccccc21` (stereo not given), the “activity change, negative = inhibition” value is -11.9%.

On to `CCCCCc1c(Cc2ccccc2)ncn1CCc1ccccc1OC`, for which the “activity change, negative = inhibition” value is -18.1%.

Regarding `CCCc1nc2ccccc2n1C(C)C(=O)NC(C)(C)C` (stereo not given), the “activity change, negative = inhibition” value is 1.55%.

On to `CCOC(=O)c1cc2cc(OC)ccc2n1C1CCN(C)CC1`, for which the “activity change, negative = inhibition” value was -3.06%.

Take `CCOC(=O)[C@]12CCCC=C1N(Cc1ccc3c(c1)OCO3)C(=O)[C@H](CC(=O)N1CCN(C(=O)c3ccco3)CC1)C2`: the “activity change, negative = inhibition” value is -27.1%.

In the case of `COCCNC(=O)c1cc2c(Br)ccc(Br)c2nc1N`, the “activity change, negative = inhibition” value was -20.9%.

As for `FC(F)(F)c1cccc(-c2nc3ccccc3n2C(c2ccccc2)c2nc3ccccc3[nH]2)c1` (stereo not given), the “activity change, negative = inhibition” value was -10.9%.

`CCC(=O)N1Cc2cc(C(=O)NCc3cccc(F)c3)nc(-c3cccc(C4=CCCC4)c3)c2[C@H]1CCO`: the “activity change, negative = inhibition” value is -8.22%.

In the case of `CC(C)(O)C1=C[N+](=O)CC=C1`, the “activity change, negative = inhibition” value is 9.18%.

In the case of `C=C1C(=O)OC2C1CCC(C)=CCCC1(C)OC21` (stereo not given), the “activity change, negative = inhibition” value was -16.4%.

As to `CCCCNC(=O)C[C@@H]1C[C@@]2(C(=O)OCC)CCC=C2N(Cc2ccco2)C1=O`, the “activity change, negative = inhibition” value was -9.69%.

With `COC(=O)C1(C(=O)OC)C/C=C\CN(S(=O)(=O)c2ccccc2[N+](=O)[O-])CCC1`, the “activity change, negative = inhibition” value is -24.3%.

Take `Fc1cccc(Cc2c(-c3cccc(Cl)c3)nc3ccc(Br)cn23)c1`: the “activity change, negative = inhibition” value was -9.71%.

`CN(Cc1cn(Cc2ccc(C(F)(F)F)cc2)nn1)C1CN(Cc2cn(Cc3ccc(C(F)(F)F)cc3)nn2)S(=O)(=O)C1` (stereo not given): the “activity change, negative = inhibition” value is -28.3%.

For `C=CCC[C@@H](CCCCC)OC(=O)/C=C/[C@@H](O)[C@H](O)C[C@H](O)CC=C`, the “activity change, negative = inhibition” value is -3.19%.

`COC(=O)[C@@]12C[C@@H](CC(=O)NCCCCc3ccccc3)C(=O)N(Cc3ccccc3)C1=CCC(C)(C)C2`: the “activity change, negative = inhibition” value was 0.731%.

Turning to `CCCCN1C(=O)C(CC(=O)NCc2cccs2)CC(C(=O)N2CCCCCC2)=C1C` (stereo not given), the “activity change, negative = inhibition” value is 3.73%.

Consider `COC(=O)[C@@]12C[C@@H](CC(=O)NCc3cccc(C(F)(F)F)c3)C(=O)N(Cc3ccco3)C1=CCC(C)(C)C2`, for which the “activity change, negative = inhibition” value is -20.9%.

For the molecule `CCOC(=O)N1CCN(C(=O)C[C@@H]2C[C@@]3(C(=O)OC)CC(C)(C)CC=C3N(Cc3ccco3)C2=O)CC1`, the “activity change, negative = inhibition” value was 12.7%.

Regarding `Cc1c(CC(=O)N2CCN(C(=O)C3COc4ccccc4O3)CC2)c(=O)oc2c(O)c(O)ccc12` (stereo not given), the Potency is 100 µM (active).

For `CCOc1ccc(CCN2C(=O)C(=O)N([C@@H](Cc3ccc(O)cc3)CN3CCC[C@H]3CN3C(=O)C(=O)NC[C@@H]3CC(C)C)C[C@@H]2Cc2ccccc2)cc1`, the “activity change, negative = inhibition” value was -22.3%.

As for `CCC(C)Cn1c(O)cc2nn(-c3nc4ccccc4s3)c(=O)c-2c1C` (stereo not given), the Potency was 50.1 µM (active).

`COC(=O)[C@@]12C[C@@H](CC(=O)N3CCC(c4ccccc4)CC3)C(=O)N(Cc3ccccc3)C1=CCC(C)(C)C2`: the “activity change, negative = inhibition” value is 6.68%.

For `CC1(C)OC(=O)C2=C(C[C@@H](C3CCCCC3)O[C@@H]2c2ccc(Cl)cc2)O1`, the “activity change, negative = inhibition” value is -25.4%.
